Laboratory results published in PubChem BioAssay (NCATS).
Results filed as inconclusive are left out. Unless noted, calls come from the whole dose curve; as a rule, active = well fitted curve in either direction with a large enough effect (not every such curve was filed as active); inconclusive = small, poorly fitted or top-dose-only effect, or another doubt; inactive = flat fitted curve, though single readings scatter.

Assays:
[1] = AP1 Signaling Pathway (AID 357); settings: ME-180 AP-1-bla reporter, EGF-induced, beta-lactamase ratio, 5 h; at 17.2 µM (top of the series) unless noted;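 note: ME-180 reporter cells stimulated with EGF at its EC50 level; % is set by controls: 0 for no effect and ±100 for the full control effect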
Summary of the method: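 Cells are seeded overnight, exposed to compound titrations and an EC50 level of EGF for 5 hours at 37 °C, then loaded with CCF4 dye for 2.5 hours. Beta-lactamase activity under the AP-1 element is read as a blue/green ratio.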

[2] = NFAT Signaling Pathway (AID 444); settings: Jurkat NFAT-bla M1, carbachol, beta-lactamase ratio, 5 h; at 17.2 µM (top of the series) unless noted;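 note: carbachol stimulus at about its EC50 of 1 µM final; % is set by controls: 0 for no effect and ±100 for the full control effect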
Summary of the method: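 Jurkat cells carrying an NFAT-driven β-lactamase reporter and co-transfected muscarinic M1 receptor were treated with compound plus carbachol (1 uM final, an EC50 level) for 5 h at 37 °C. CCF4 loading followed for 1 h at RT; 460/530 nm ratio gave %activity.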

[3] = Stat Signaling Pathway (AID 446); settings: ME-180 (cervical carcinoma) SIE beta-lactamase reporter, IL-6 stimulated, 5 h; at 17.2 µM (top of the series) unless noted;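 note: ME-180 cervical cancer cells given 40 pM IL-6 alongside compound; SIE-controlled beta-lactamase reporter measured as 460/530 nm FRET emission ratio; % is set by controls: 0 for no effect and ±100 for the full control effect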
Summary of the method: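 Normalization used AC90 stimulation (300 pM IL-6) and AC90 inhibition (125 nM pan-JAK inhibitor at 40 pM IL-6). The underlying signal is SIE-driven beta-lactamase in ME-180 cells after 5 h IL-6 exposure with compound.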

[4] = target: Glucocorticoid receptor (Homo sapiens) (UniProt P04150); assay: GR-GFP Redistribution (AID 450;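 active = compounds whose dose series gives a full or clear partial fitted curve of increased nuclear translocation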; note: potency is the fitted concentration of half-maximal effect)
Glucocorticoid receptor (Homo sapiens), sequence (P04150 whole entry, looked up): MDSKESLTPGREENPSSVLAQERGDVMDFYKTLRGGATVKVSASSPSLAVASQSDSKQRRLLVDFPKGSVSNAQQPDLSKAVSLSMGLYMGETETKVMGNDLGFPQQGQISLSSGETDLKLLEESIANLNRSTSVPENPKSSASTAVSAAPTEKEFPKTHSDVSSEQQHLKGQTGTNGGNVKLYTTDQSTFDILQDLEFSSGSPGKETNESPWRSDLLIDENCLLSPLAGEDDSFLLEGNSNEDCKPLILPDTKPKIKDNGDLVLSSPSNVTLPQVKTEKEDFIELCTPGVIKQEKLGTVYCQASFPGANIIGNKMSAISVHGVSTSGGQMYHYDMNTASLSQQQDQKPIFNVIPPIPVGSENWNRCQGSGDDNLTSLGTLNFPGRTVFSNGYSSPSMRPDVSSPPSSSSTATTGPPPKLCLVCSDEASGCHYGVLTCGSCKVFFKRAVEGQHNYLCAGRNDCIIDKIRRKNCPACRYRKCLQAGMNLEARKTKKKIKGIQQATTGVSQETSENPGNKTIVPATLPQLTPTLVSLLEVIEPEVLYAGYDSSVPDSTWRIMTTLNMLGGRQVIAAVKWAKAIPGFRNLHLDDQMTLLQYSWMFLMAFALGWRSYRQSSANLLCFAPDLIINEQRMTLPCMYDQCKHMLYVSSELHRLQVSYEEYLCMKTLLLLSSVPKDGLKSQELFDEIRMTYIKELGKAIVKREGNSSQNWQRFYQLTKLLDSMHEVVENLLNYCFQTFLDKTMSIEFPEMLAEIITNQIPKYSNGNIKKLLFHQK

N#C/C(C(=O)NCc1ccco1)=C1/SC(Cc2ccc(F)cc2)C(=O)N1c1ccccc1 (stereo not given)
inactive: activity change, negative = inhibition [1] 1.52% | activity change, negative = inhibition [2] -9.67% | activity, negative = inhibition [3] -22.9% | Potency [4] > 20.6 µM

CCN(CC)CCN1C(=O)C(=O)/C(=C(/O)c2ccc(OC(C)C)cc2)C1c1ccncc1 (stereo not given)
inactive: activity change, negative = inhibition [1] -12% | activity change, negative = inhibition [2] 0.331% | activity, negative = inhibition [3] -2.31% | Potency [4] > 20.6 µM

CC(C)C1Cc2c(C#N)c(N)sc(=S)c2CO1 (stereo not given)
inactive: activity change, negative = inhibition [1] -19.3% | activity change, negative = inhibition [2] -23.4% | activity, negative = inhibition [3] 1.85% | Potency [4] > 20.6 µM

CN(C)c1ccc(C2C3C(=O)N(c4ccc(C(=O)O)cc4)C(=O)C3ON2c2ccccc2)cc1 (stereo not given)
inactive: activity change, negative = inhibition [1] -1.48% | activity change, negative = inhibition [2] 17.3% | activity, negative = inhibition [3] 5.33% | Potency [4] > 20.6 µM

COC(=O)c1c(C)[nH]c(C(=O)OCc2ccc(F)cc2)c1C
inactive: activity change, negative = inhibition [1] 14.7% | activity change, negative = inhibition [2] 5.66% | activity, negative = inhibition [3] -8.92% | Potency [4] > 20.6 µM

Cc1cc(C(F)(F)F)nn1CC(=O)NCC1CCCO1 (stereo not given)
inactive: activity change, negative = inhibition [1] 3.74% | activity change, negative = inhibition [2] -11% | activity, negative = inhibition [3] 3.03% | Potency [4] > 20.6 µM

COc1cccc(C(=O)N2CCN(S(=O)(=O)Cc3ccccc3)CC2)c1OC
inactive: activity change, negative = inhibition [1] 8.1% | activity change, negative = inhibition [2] 18.1% | activity, negative = inhibition [3] -3.28% | Potency [4] > 20.6 µM

CC(=O)N1CCC2(CC1)C(C#N)=C(N)Oc1n[nH]c(C(F)(F)F)c12
inactive: activity change, negative = inhibition [1] 8.06% | activity change, negative = inhibition [2] -24.1% | activity, negative = inhibition [3] 5.71% | Potency [4] > 20.6 µM

COc1cccc(C2C(C(=O)c3sc(C)nc3C)=C(O)C(=O)N2CCN2CCOCC2)c1OC (stereo not given)
inactive: activity change, negative = inhibition [1] 3.76% | activity change, negative = inhibition [2] 12.8% | activity, negative = inhibition [3] 7.97% | Potency [4] > 20.6 µM

CCOC(=O)c1ccc(CSc2ncn[nH]2)o1
inactive: activity change, negative = inhibition [1] 0.882% | activity change, negative = inhibition [2] -2.95% | activity, negative = inhibition [3] 5.39% | Potency [4] > 20.6 µM

CC(C)Cc1nc2n[nH]c(N)c2c2c1CCC2
inactive: activity change, negative = inhibition [1] 2.89% | activity change, negative = inhibition [2] 28.5% | activity, negative = inhibition [3] -5.62% | Potency [4] > 20.6 µM

Cc1ccc(-n2ncc3c(NCCCN4CCCC4=O)ncnc32)c(C)c1
inactive: activity change, negative = inhibition [1] -15.8% | activity change, negative = inhibition [2] 11.5% | activity, negative = inhibition [3] 9.31% | Potency [4] > 20.6 µM

CCOC(=O)C1=C(c2ccccc2)NC(SCC(=O)Nc2ccccc2C)=C(C#N)C1c1ccco1 (stereo not given)
inactive: activity change, negative = inhibition [1] -1.47% | activity change, negative = inhibition [2] -6.28% | activity, negative = inhibition [3] -9.31% | Potency [4] > 20.6 µM

CCOC(=O)CNC(=O)CNC(=O)c1ccc(OC)cc1
inactive: activity change, negative = inhibition [1] 8.37% | activity change, negative = inhibition [2] -1.87% | activity, negative = inhibition [3] 14.1% | Potency [4] > 20.6 µM

CC1(C)Cc2c(sc3ncn4nc(-c5ccco5)nc4c23)CO1
inactive: activity change, negative = inhibition [1] -5.24% | activity change, negative = inhibition [2] 8.04% | activity, negative = inhibition [3] -2.67% | Potency [4] > 20.6 µM

COC(=O)C(NC(=O)c1ccccc1)(Nc1nc(C)cs1)C(F)(F)F (stereo not given)
inactive: activity change, negative = inhibition [1] 20% | activity change, negative = inhibition [2] 6.46% | activity, negative = inhibition [3] -6.57% | Potency [4] > 20.6 µM

CCCNC1=C(C)C(=O)CC1
inactive: activity change, negative = inhibition [1] 11.1% | activity change, negative = inhibition [2] -5.45% | activity, negative = inhibition [3] 0.709% | Potency [4] > 20.6 µM

CCOC(=O)c1ccc(NCC(O)COc2ccccc2)cc1 (stereo not given)
inactive: activity change, negative = inhibition [1] -4.75% | activity change, negative = inhibition [2] -1.02% | activity, negative = inhibition [3] -4.83% | Potency [4] > 20.6 µM

c1ccc(-c2nc(NCC3CCCO3)c3ccccc3n2)nc1 (stereo not given)
inactive: activity change, negative = inhibition [1] -1.55% | activity change, negative = inhibition [2] -27.7% | activity, negative = inhibition [3] -6.67% | Potency [4] > 20.6 µM

CCCc1nnc(NC(=O)c2c(O)c3c([nH]c2=O)CCCC3)s1
inactive: activity change, negative = inhibition [1] -4.44% | activity change, negative = inhibition [2] -18.4% | activity, negative = inhibition [3] 12.4% | Potency [4] > 20.6 µM

COC(=O)C(NC(C)=O)(Nc1ccc(Br)cc1)C(=O)OC
inactive: activity change, negative = inhibition [1] 8.16% | activity change, negative = inhibition [2] -1.04% | activity, negative = inhibition [3] 8.85% | Potency [4] > 20.6 µM

COc1ccc(CCNC(=O)c2ccc(=O)[nH]n2)cc1OC
inactive: activity change, negative = inhibition [1] -1.15% | activity change, negative = inhibition [2] -8.89% | activity, negative = inhibition [3] 3.06% | Potency [4] > 20.6 µM

Cn1c(=O)c2c(nc(NCc3ccco3)n2Cc2ccccc2Cl)n(C)c1=O
inactive: activity change, negative = inhibition [1] 16.7% | activity change, negative = inhibition [2] 2.77% | activity, negative = inhibition [3] -14.8% | Potency [4] > 20.6 µM

N/C(=N\c1nc2ccccc2o1)NC(=O)c1ccccc1NC(=O)c1ccccc1
inactive: activity change, negative = inhibition [1] 14.1% | activity change, negative = inhibition [2] -14.2% | activity, negative = inhibition [3] -27.8% | Potency [4] > 20.6 µM

CCOC(=O)c1[nH]c2cc3c(cc2c1NC(=O)CN1CC(C)CC(C)C1)OCO3 (stereo not given)
inactive: activity change, negative = inhibition [1] -14.1% | activity change, negative = inhibition [2] -21% | activity, negative = inhibition [3] -2.27% | Potency [4] > 20.6 µM
